According to PubChem BioAssay AID1458 (National Center for Advancing Translational Sciences (NCATS), 2008):
The campaign covered roughly 210,000 compounds. About 5,900 (2.8%) were called active. Another 5% or so got no clear call; they are omitted. This excerpt belongs to a sample that is enriched for actives. Values without a mark were called inactive. The call rests on the fitted dose curve; in most records, active means well fitted activation curve with a large enough effect; inconclusive means small, poorly fitted or top-dose-only effect; inactive means no such curve, though single readings can be large or run the other way.

Assay: qHTS Assay for Enhancers of SMN2 Splice Variant Expression; further: nearly all actives have a fitted effect of over 55% in size; on activity change, positive = activation: % of control where 0% means no effect
Settings: HEK293 SMN2-luciferase splicing reporter, luminescence, 30-36 h; series mostly up to 46.1 µM; activity change, positive = activation: at the top concentration
Summary of the method: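 HEK293 cells carry an SMN2 […]–luciferase reporter in which exon 7 inclusion puts luciferase in frame. Cells were plated 10-12 h before compound addition, then incubated 30-36 h at 37C. ONE-Glo luminescence was read; sodium butyrate at 4.5 mM final served as control.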
Potency means the concentration at half of the fitted maximal effect.

SMILES | Potency | activity change, positive = activation
COc1cccc(OC)c1C(=O)Nc1nnc(C(C)C)s1 |  | -3.99%
COc1ccc(CCN2C(=O)N(c3cccc(OC)c3)C(=O)C2CC(=O)Nc2ccccc2)cc1 (configuration not stated) |  | -6.97%
COc1ccc(-c2csc(-c3c(N)c(C(=O)c4ccc(OC)c(OC)c4)n4ccccc34)n2)cc1 |  | 3.5%
Nc1ccc(C(=O)NCc2ccccc2)cc1 |  | 11%
N#Cc1c(NC(=O)C2CCCO2)sc2c1CCCCC2 (configuration not stated) | 6.31 µM (active) | 
COc1cc(OC)cc(-c2nc3nc(C)c(CCC(=O)Nc4ccccc4)c(C)n3n2)c1 |  | -8.35%
Cn1c(=O)c2c(-c3ccccc3Br)n(Cc3ccccc3)cc2n(C)c1=O |  | -0.398%
CCNC(=O)N1CCNC(=O)C1CC(=O)Nc1ccc(C(=O)OCC)cc1 (configuration not stated) |  | -30.7%
COc1ccc2nc(Nc3nc4cc5c(cc4s3)OCCO5)sc2c1 | 20 µM (active) | 
Nn1c(SCC(=O)Nc2nccs2)nncc1=O |  | 22.1%
c1c2c(cc3sc(N4CCCCC4)nc13)OCCO2 | 0.501 µM (active) | 
CCN(CC)S(=O)(=O)c1cccc(C(=O)Nc2ccccc2)c1 |  | -30.2%
CCc1ccc(NC(=O)N2CCN(c3ccccc3)CC2)cc1 |  | 1.4%
Cc1cc(C)nc(NS(=O)(=O)c2ccc(NC(=O)c3cc(=O)c4ccc(C)c(C)c4o3)cc2)n1 |  | 2.53%
CCOc1ccc(OCC)c(NC(=O)c2c(C)nn(-c3ccccc3)c2-n2cccc2)c1 |  | -0.729%
Cc1ccc(Cc2nc(-c3cccc(C)c3)no2)cc1 | 11.2 µM (active) | 
CCc1ccc(C2CC(=O)c3c([nH]c(C(=O)OCc4ccc(C)cc4)c3C)C2)cc1 (configuration not stated) |  | 6.39%
CS(=O)(=O)c1sc2nc(-c3ccccc3)cc(-c3ccccc3)c2c1N |  | 2.34%
COc1ccccc1-c1nnc(C2CCN(C(=O)c3ccc(Cl)cc3)CC2)o1 |  | -12.1%
N/C(=N\OC(=O)Cc1ccc([N+](=O)[O-])cc1)c1ccccn1 |  | 12.1%
Cc1ccc(-c2noc(CC(c3ccccc3)c3ccccc3)n2)cc1 |  | -73.8%
Cc1ccccc1NC(=O)Cn1c(=O)n(CCc2ccccc2)c(=O)c2ccccc21 |  | -3.15%
CC(C)c1ccc(NC(=O)NC2CCCCC2)cc1 | 11.2 µM (active) | 
COC(=O)c1ccc(C2C(C(=O)Nc3ccccc3)=C(C)Nc3nc4ccccc4n32)cc1 (configuration not stated) |  | -7.04%
Cn1nnc2cc(C(=O)NCCC3=CCCCC3)ccc21 | 11.2 µM (active) | 
O=C(NNC(=O)c1ccc(Cl)cc1Cl)c1cccs1 | 12.6 µM (active) | 

SMILES | Potency | activity change, positive = activation
Cc1sc(C2C(C#N)=C(N)N(c3cccc(Cl)c3)C3=C2C(=O)CCC3)cc1CN1CCOCC1 (configuration not stated) |  | 8.27%
O=C(Nc1nc(-c2ccc(-c3ccccc3)cc2)cs1)c1cnccn1 |  | -28.6%
COc1ccc(C(=O)NC(=S)Nc2ccc(Cl)cn2)cc1OC |  | -0.559%
COc1ccccc1NC(=O)/C=C/C(N)=O |  | -1.18%
O=[N+]([O-])c1cc(C(F)(F)F)ccc1NN=C1CCCC1 |  | 5.28%
COc1ccc(C2COC(=O)C2=N)c(NC(=O)c2ccccc2)c1 (configuration not stated) |  | 9.6%
Cc1nn(CC(=O)O)c(=O)c2cc3cc(F)ccc3n12 |  | -7.09%
CCC(=O)N1N=C(c2ccc(OC)cc2)CC1c1cn(-c2ccccc2)nc1-c1cccs1 (configuration not stated) |  | -8.72%
CCOc1ccccc1NC(=O)CCS(=O)(=O)c1cccc2nsnc12 |  | 7.78%
NS(=O)(=O)c1ccc(NC(=O)C(=O)Nc2ccc3nc4n(c(=O)c3c2)CCCCC4)cc1 |  | 0.304%
CCNc1nc(-c2cc3ccccc3o2)cs1 | 3.16 µM (active) | 
Cc1occc1C(=O)Nc1nnc(C2CCCCC2)s1 |  | 11.1%
CCOC(=O)c1ccc(NC2Nc3cc(C)nn3S2)cc1 (configuration not stated) |  | -45.1%
CCCCC(CC)CNC(=O)C1CCN(S(=O)(=O)c2cccc3nsnc23)CC1 (configuration not stated) |  | 2.83%
CN(c1ccc(C(=O)NCCC2=CCCCC2)cc1)S(C)(=O)=O | 11.2 µM (active) | 
O=C(Nc1cccnc1Cl)c1cc(-c2cccc(Cl)c2)on1 |  | 10.1%
Cc1nnc(SCC(=O)N2CCc3ccccc32)n1-c1ccccc1 |  | -11.7%
Cc1c(O)cc(O)c2c(=O)c(-c3ccc(O)cc3)coc12 |  | -11.6%
CNC(=O)CSc1nnnn1-c1ccc(C)cc1C |  | -16.8%
CCOc1ccc(-c2cc(C)n3nc(C(=O)Nc4ccc(C)c(C)c4)cc3n2)cc1 |  | 1.94%
N#Cc1ccccc1NC(=O)c1cccc(COc2ccc(Cl)cc2Cl)c1 | 0.794 µM (active) | 
COc1ccc(-c2csc(NC(=O)c3ccc(N4C(=O)CCC4=O)cc3)n2)cc1OC |  | -3.03%
O=[N+]([O-])c1ccccc1NCc1ccccc1Cl |  | -8.19%
COc1ccc(N=Cc2c(O)[nH]c3ccccc23)cc1OC | 14.1 µM (active) | 
Cc1ccc(C)c(N2CCN(C(=O)CN3C(=O)COc4ccc(S(=O)(=O)N5CCCCCC5)cc43)CC2)c1 |  | 6.26%
CCOc1ccc(C(=O)/C=C/c2cn(CC(O)CN3CCCCCC3)c3ccccc23)cc1 (configuration not stated) |  | -12.8%
